Source: PubChem
Only some compounds are listed: those with a hit (about 9.8% of all), similar ones and a draw of the others.
HPGD inh = HPGD (human) dehydrogenase inhibition. P15428. purified HPGD, NADH fluorescence kinetic, PGE2 substrate. Potency, µM, for inactives: top-dose activity change, negative = inhibition, most hits filed as inhibitors. 150,000 tested, 4.3% active. AID 894; active = well fitted inhibition curve with a large enough effect, not every such curve was filed as active; inconclusive = small, poorly fitted or top-dose-only effect, or another doubt; inactive = no such curve, though single readings can be large or run the other way; also: potency is read from the fitted curve at half-maximal effect; % is scaled to controls: 0 for no effect and ±100 for the full control effect
Target sequence (P15428 whole entry, looked up): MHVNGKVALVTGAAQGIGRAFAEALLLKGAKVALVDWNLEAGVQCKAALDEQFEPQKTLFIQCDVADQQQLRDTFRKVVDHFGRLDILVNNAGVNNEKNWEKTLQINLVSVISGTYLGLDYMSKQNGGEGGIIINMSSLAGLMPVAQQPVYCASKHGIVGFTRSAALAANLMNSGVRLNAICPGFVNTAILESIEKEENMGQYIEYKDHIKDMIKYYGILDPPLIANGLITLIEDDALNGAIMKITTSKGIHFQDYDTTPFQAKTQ
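20 nM HPGD preincubated 15 min at room temperature with compound in 50 mM Tris-HCl pH 8, 0.01% Tween 20. Started with 1 mM NAD+ and 30 uM prostaglandin E2; NADH fluorescence (360/450 nm) read 5 times over 30-s intervals, last minus first.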
ALDH1A1 block = ALDH1A1 (human) enzyme inhibition | Purified ALDH1A1, NADH fluorescence, propionaldehyde substrate | AID 1030 | Potency, µM (doses to about 75.3 µM), without a hit: at the top dose activity, negative = inhibition, actives largely listed as inhibitors | P00352 | 220,000 tested, 7.3% active; active = well fitted inhibition curve with a large enough effect, not every such curve was filed as active; inconclusive = small, poorly fitted or top-dose-only effect, or another doubt; inactive = no such curve, though single readings can be large or run the other way;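 also: potency is read from the fitted curve at half-maximal effect; plate controls were no enzyme wells and a reference inhibitor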
Target sequence (P00352 whole entry, looked up): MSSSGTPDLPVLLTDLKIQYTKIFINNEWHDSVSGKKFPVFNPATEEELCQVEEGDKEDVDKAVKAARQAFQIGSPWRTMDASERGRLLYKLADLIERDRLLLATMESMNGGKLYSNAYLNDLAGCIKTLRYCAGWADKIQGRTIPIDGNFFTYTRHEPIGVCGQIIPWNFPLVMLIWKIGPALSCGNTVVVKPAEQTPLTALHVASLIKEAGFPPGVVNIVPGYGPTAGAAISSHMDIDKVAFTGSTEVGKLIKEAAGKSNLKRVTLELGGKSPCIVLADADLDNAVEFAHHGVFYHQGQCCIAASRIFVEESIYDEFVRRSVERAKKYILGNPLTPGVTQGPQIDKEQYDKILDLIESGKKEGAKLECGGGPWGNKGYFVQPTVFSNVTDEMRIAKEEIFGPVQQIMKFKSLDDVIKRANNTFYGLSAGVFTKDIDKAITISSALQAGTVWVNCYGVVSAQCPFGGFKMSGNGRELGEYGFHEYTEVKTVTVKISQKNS
HTT cytoprotect = cytoprotection in Huntington HTT-Q103 PC12 cell model | Potency, µM (doses to about 56.4 µM), inactives show cytoprotection (ATP increase), most hits filed as activators | PC12 HTT-Q103 induced, cytoprotection, ATP luminescence, 40 h | 230,000 tested, 0.14% active | AID 1471; also: potency is read from the fitted curve at half-maximal effect; % of control where 0% means no effect; nearly all actives have a fitted effect of over 45% in size
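Stable PC12 Q103-GFP cells in serum-supplemented, phenol red-free DMEM; induction by tebufenozide at 100 nM final; compound dose series; cell viability quantified luminescently from ATP.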
JMJD2E inh = JMJD2E (human) inhibition; B2RXH2; JMJD2E catalytic domain, FDH-coupled NADH fluorescence (FDH is formaldehyde dehydrogenase); Potency, µM (series often up to 57.1 µM), inactives show top-dose activity change, negative = inhibition, actives largely listed as inhibitors; 230,000 tested, 1.6% active; AID 2147; active = well fitted inhibition curve with a large enough effect, not every such curve was filed as active; inconclusive = small, poorly fitted or top-dose-only effect, or another doubt; inactive = no such curve, though single readings can be large or run the other way;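 also: potency is read from the fitted curve at half-maximal effect; 0% = wells with enzyme and -100% = buffer wells without enzyme; nearly all actives have a fitted effect of over 50% in size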
HTT aggregate = reduces HttQ103-GFP aggregates in PC12 cells | PC12 HttQ103-GFP aggregates, Acumen cytometry, 40 h | 220,000 tested, 1.1% active | Potency, µM (doses to about 46.1 µM), without a hit: top-dose activity change, negative = inhibition, most hits filed as inhibitors; also: potency is read from the fitted curve at half-maximal effect; % is scaled to controls: 0 for no effect and ±100 for the full control effect; nearly all actives have a fitted effect of over 60% in size
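Ecdysone-promoter PC12 model expressing HTT exon 1 Q103 fused to GFP, induced by tebufenozide at 100 nM final. Compounds titrated; aggregates sized 1–25 µm scored on a 488 nm laser cytometer.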
CBFb-RUNX1 inh = blocks binding between human CBF-beta and RUNX1; AID 1477; Q01196+Q13951; AlphaScreen CBFb-His/RUNX1-biotin binding, biochemical; Potency, µM (doses to about 59.8 µM), inactives show at the top dose activity, negative = inhibition, hits mostly inhibitors; 230,000 tested, under 10 active; also: % of control where 0% means no effect
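Interaction loss through any mechanism counts as activity. Pre-formed complex of His-CBF-beta and biotin-RUNX1 (30 nM apiece) is incubated with compound 15 min, then with 50 ng nickel and 50 ng streptavidin beads for 90 min before AlphaScreen detection.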
Numbers without * were called inactive; ? = inconclusive; . = no result given; [ ] = remark or other dose. Unless noted, calls follow the shape of the dose curve; as a rule, active = well fitted curve in the direction sought with a large enough effect; inconclusive = small, poorly fitted or top-dose-only effect, or another doubt; inactive = no such curve, though single readings can be large; an effect the other way counts as inactive or inconclusive.

SMILES	HPGD inh	ALDH1A1 block	HTT cytoprotect	JMJD2E inh	HTT aggregate	CBFb-RUNX1 inh
O=S(=O)(Nc1ccc(N=Nc2ccc(O)c3ccccc23)cc1)c1ccccc1	31.6µM*	-0.6%	-7.5%[10 µM]	5.3%	-15.6%	-0.2%
CN1CCc2nc(NC(=O)COc3ccc(C#N)cc3)sc2C1	.	7.8%	-33.2%	?	7.6%	-0.3%
O=C(CN1CCN(c2ccc(F)cc2)CC1)c1ccc2c(c1)OCO2	-1.9%	8.91µM*	-21.3%	-5.4%	19.8%	0.3%
Cc1ccccc1-c1ccc(=O)n(CC(=O)Nc2ccc(C(=O)N3CCCC3)cc2)n1	14.1µM*	?	-8.5%	2.6%	-1.4%	1.6%
COC(=O)[C@@H]1C[C@@]2(O)[C@H](O)[C@H](O)[C@H](O)C[C@H]2N1Cc1ccc(N2CCOCC2)cc1	-21.4%	?	-5.8%	-4.0%	.	1.4%
Cc1scc(C(=O)N2CCN(c3ccc(Cl)cc3)CC2)c1C	.	20µM*	2.7%[10 µM]	8.2%	-1.3%	-3.6%
S=C(c1ccc2c(c1)OCO2)N1CCCCCC1	?	-12.3%	-15.7%[10 µM]	0.4%	4.7%	-1.6%
CCN(CC)CCNc1ncnc2c1sc1nc(N3CCCC3)c3c(c12)CC(C)(C)OC3	.	-5.8%	-27.6%[10 µM]	-20.2%	?	-22.8%
COc1ccc(O)c(N)c1	.	25.1µM*	-20.4%	?	-18.7%	?
Cc1cc(C)c2c(=O)n(CC(=O)N3CCC(N4CCCCC4)CC3)sc2n1	12.6µM*	12.6µM*	-26.2%	?	3.0%	-1.8%
CCc1cc(-c2[nH]ncc2-c2ccc3c(c2)OCO3)c(O)cc1O	?	-6.1%	-24.2%	?	11.2µM*	-26.8%
O=C(Nc1ccc(N2CCCC2)cc1)c1cccc(-c2cc3ccccc3oc2=O)c1	8.91µM*	2.24µM*	17.7%[10 µM]	4.8%	24.3%	-2.8%
O=C(CSc1nnc(-c2ccncc2)n1-c1ccc(F)cc1)NC(=O)NCc1ccco1	-17.3%	25.1µM*	16.6%[10 µM]	-5.0%	3.4%	-25.6%
CC1CCN(C(=O)C2CCC(CNS(=O)(=O)c3cccc4cccnc34)CC2)CC1 (stereo not given)	0.891µM*	?	10.6%	7.4%	14.0%	-7.6%
Cc1cccc(OCCCC(=O)NCC(=O)Nc2cccc(C)c2C)c1	.	-3.9%	-24.0%	11.1%	-10.5%	5.2%
N#CCc1ccc(C(=O)c2ccccc2F)s1	20µM*	-81.5%	-4.2%[10 µM]	-20.3%	-8.6%	-4.9%
COC(=O)c1sccc1NC(=O)c1cccnc1	28.2µM*	-4.7%	-18.0%	1.1%	20.7%	-2.3%
COc1ccccc1NC(CC(=O)c1ccccc1)C(=O)OCC(=O)c1ccc(C)cc1 (stereo not given)	-12.8%	10µM*	-5.2%[10 µM]	-6.1%	30.2%	-13.9%
COc1ccccc1/C=C/C=N/N1CCN(Cc2ccccc2)CC1	-12.0%	?	32.6%[10 µM]	2.6%	-9.7%	?
COc1ccc(Sc2ccc(/C=C3\C(=O)NN(c4ccccc4)C3=O)o2)cc1	15.8µM*	?	6.0%[10 µM]	-11.8%	?	?
O=S(=O)(N/N=C/c1ccc(Cl)cc1)c1ccc(Cc2ncc(C(F)(F)F)cc2Cl)s1	-1.8%	?	4.3%	-9.8%	24.4%	-6.7%
Cc1ccccc1C(=O)Nc1nnc(-c2ccc(F)cc2)o1	-19.1%	6.6%	-47.3%	-0.6%	10µM*	-8.3%
CN1C(=O)/C(=C/c2cc3c(cc2Br)OCO3)NC1=S	.	?	-11.2%	0.0%	-3.4%	-14.5%
O=[n+]1c2c(n([O-])c3cc(Br)ccc31)CCCC2	-10.4%	-6.1%	8.2%[10 µM]	-13.6%	-7.7%	-0.7%
COc1cc2c(cc1O)CCN[C@@]21CS[C@H]2c3c(OC(C)=O)c(C)c4c(c3C(COC1=O)N1C2C2c3c(cc(C)c(OC)c3O)CC([C@@H]1O)N2C)OCO4 (stereo not given in full)	.	.	-29.5%	.	0.0025µM*	.
SMILES	HPGD inh	ALDH1A1 block	HTT cytoprotect	JMJD2E inh	HTT aggregate	CBFb-RUNX1 inh
Cc1ccc(C(=O)NC(C)C(c2cccs2)N2CCCC2)s1 (stereo not given)	.	0.9%	-9.6%	-3.3%	3.1%	-1.7%
COc1cc(C2=NOC(C(=O)Nc3c(C)n(C)n(-c4ccccc4)c3=O)C2)cc(OC)c1OC (stereo not given)	.	.	6.9%[10 µM]	-1.3%	15.8%[9.22 µM]	6.5%
Cn1c(CO)cnc1-c1ccccc1	.	.	32.3%[10 µM]	8.7%	-8.8%[9.22 µM]	9.0%
Clc1ccc(OCc2nc(-c3ccncc3)no2)c(Br)c1	17.8µM*	-4.7%	3.5%[10 µM]	0.2%	-0.9%	13.9%
NC(=O)N/N=C\c1cc(Br)ccc1O	-21.1%	-3.1%	11.2%[10 µM]	?	0.6%	?
CCCCOC(=O)c1[nH]c2c(c1C)C(=O)CC(c1cc(OC)c(OC)c(OC)c1)C2 (stereo not given)	-3.7%	5.01µM*	5.6%	0.9%	?	5.1%
CN1/C(=C\C=C(C#N)C#N)C(C)(C)c2ccccc21	.	9.3%	.	5.0%	?	8.5%
O=[N+]([O-])c1cc(Br)cc(C=Nc2ccc3c(c2)OCO3)c1O	.	10µM*	-21.2%[10 µM]	?	0.0%[9.22 µM]	-28.5%
NNC(=O)c1csc(Cc2c(Cl)sc3ccc(Cl)cc23)n1	.	.	2.4%[10 µM]	0.0%	18.1%[9.22 µM]	3.5%
C=CCc1cccc(/C=N/NC(=O)c2ccccc2Br)c1O	.	2.8%	-163.5%	25.1µM*	?	-6.5%
CCOC(=O)c1sc(-c2ccccc2)cc1NC(=O)c1ccc(S(=O)(=O)N(CCOC)CCOC)cc1	?	?	18.5%[10 µM]	-9.0%	23.9%	?
CCCn1c(CCC(=O)O)ccc1-c1cccs1	?	?	13.7%[10 µM]	?	26.0%	6.6%
O=C1OC(NC(=O)c2ccccc2)C(n2cc(CO)nn2)=C1Cl (stereo not given)	22.4µM*	12.6µM*	-0.6%	-13.3%	19.8%	-3.5%
CCOCCCNS(=O)(=O)c1ccc(NC(=O)C2CC(=O)N(c3ccc(C)cc3)C2)cc1 (stereo not given)	.	?	-29.5%	0.9%	-10.0%	14.7%
CCN(CC)S(=O)(=O)c1cccc(-c2nnc(-c3ccc(C)cc3)o2)c1	-23.2%	11.2µM*	-30.5%	-0.4%	-11.3%	-2.6%
Cc1nc(N2CCN(C(=O)CCC(=O)O)CC2)c2c(C)c(C)sc2n1	35.5µM*	3.9%	-4.1%[10 µM]	-2.9%	-24.1%	0.9%
Nc1ccc(S(=O)(=O)NNC(=O)C(=O)NNc2ccccc2)cc1	-6.0%	-1.5%	14.2%[10 µM]	3.2%	-3.0%	4.1%
Cn1c(-c2ccccc2)cc(=O)c2ccccc21	25.1µM*	0.2%	-9.7%	1.6%	21.5%	13.6%
O=C(O)CCC(=O)N1CCc2cc(S(=O)(=O)NC3CCCc4ccccc43)ccc21 (stereo not given)	.	?	-4.5%	-20.2%	-9.0%	2.8%
